# Source: PubChem BioAssay (EPA / NIEHS)
# The source made the active and inactive calls. How the source made its calls: active means hit-call score of the fitted dose curve at least 0.9, where 1 is the maximum; inconclusive means response in the unintended direction; inactive means score below 0.9.
# Test system: rat Monoamine Oxidase, MAO-A, Central (MAOAC), gene 29253
# Experiment: NVS_ENZ_rMAOAC: NovaScreen (NVS) Enzymatic Assay for rat Monoamine Oxidase, MAO-A, Central (MAOAC) (AID 2283243);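 further: potency refers to inhibition seen as signal drop below DMSO baseline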
# Outline: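 Scintillation read-out of MAO-A activity in rat brain lysate, 1.5 h post-dosing. Primary single-concentration screen: 25 uM, duplicate; actives re-tested in concentration series. DMSO = negative control/baseline.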
SMILES,AC50,outcome
Nc1ccc(Oc2cccc(Oc3ccc(N)cc3)c2)cc1,22.7 µM (active),–
Cc1c(Cl)c(=O)oc2cc(O)ccc12,12.2 µM (active),–
O=C1c2ccccc2C(=O)c2c(Cl)cccc21,3.72 µM (active),–
CN(C)C(=O)Nc1ccc(Cl)c(Cl)c1,13.6 µM (active),–
O=[N+]([O-])c1ccc(O)cc1C(F)(F)F,21.1 µM (active),–
c1ccc2c(c1)[nH]c1ccccc12,16.7 µM (active),–
c1ccc2cc3ccccc3cc2c1,25 µM (active),–
COC(=O)c1ccccc1C(=O)O,–,inactive
CNNCc1ccc(C(=O)NC(C)C)cc1,18 µM (active),–
CCC(=O)OC/C=C(\C)CCC=C(C)C,–,inactive
CN1CN(C)CN(C)C1,–,inactive
Oc1cccc2ccccc12,15.4 µM (active),–
Cc1cc(C)c(C=O)c(C)c1,19.9 µM (active),–
Nc1cccc(N)c1,4.33 µM (active),–
